Assay results taken from PubChem BioAssay (NCI).
The panel holds about 83,000 compounds, 20% with a hit somewhere; the sample as a whole holds those more often.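 Step 1: grow cells in 96-well plates. Step 2: add test compound at a single concentration. Step 3: incubate 48 h. Step 4: record percent growth.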 A number with no mark means an inactive call. Calls of active or inactive are those of the source. The calls were made as follows: active = growth percent below 10; inactive = the rest.

These molecules were tested on OVCAR-8 ovarian (assay: NCI-60 one-dose screen, 48 h (100 = growth as untreated, 0 = no growth, -100 = all killed)). Details: 10 µM unless noted.
`Nc1c(C(=O)Nc2ccccc2)sc2nc3c(cc12)CCCCC3` gave a growth of 17.9%.
`CCNC(=O)CCCCC(=O)c1c(C)[nH]c(/C=C2\N=C(c3ccc[nH]3)C=C2OC)c1C` was tested, and the growth was -38.3% (active).
With `Cc1cc(Nc2nc(C(=O)Nc3ccccc3)nc3ccccc23)n[nH]1` the growth was 75.6%.
In the case of `CCCCCCCCCCCCCCCCC(Br)C(=O)O` (centres undefined), the growth is reported as 103%.
`COc1ccc(/C=C2\C(=O)N(C(=O)c3csc(NC(C)=O)n3)N=C2C)cc1` gave a growth of 96%.
For `COc1ccc(-c2nc3sccn3c2-c2ccnc(NCCCNS(=O)(=O)c3ccc4ccccc4c3)n2)cc1`, the growth was 57.3%.
`CC[C@]1(O)C[C@@H]2CN(Cc3c([nH]c4ccccc34)[C@@](C(=O)OC)(c3cc4c(cc3OC)N(C)[C@H]3[C@@](O)(C(=O)OC)[C@H](OC(C)=O)[C@]5(CC)[C@@H]6C[C@@H]6CN6CC[C@]43[C@@H]65)C2)C1` showed a growth of 11.9%.
`CN=S(=O)(NC(=O)c1ccc(Cl)cc1Cl)c1ccc(Br)s1` (centres undefined) showed a growth of 97.6%.
In the case of `Cc1ccc(S(=O)(=O)NCCCNc2nccc(-c3c(-c4ccccc4)nc4sccn34)n2)cc1`, the growth is reported as 37.9%.
In the case of `COc1cc(OC)c(C(=O)/C=C/c2cccc(C#N)c2)c(OC)c1`, the growth is reported as 7.46% (active).
Molecule `COc1ccc(C2CC(c3cccs3)=NN2c2ccc(S(=O)(=O)NC(=O)Nc3ccc(C)cc3)cc2)cc1` (centres undefined) has a growth of 99.8%.
Molecule `O=S(=O)(NCCNc1nccc(-c2c(-c3ccccc3)nc3sccn23)n1)c1ccc(O)cc1` has a growth of 40.8%.
Work on `CNC(=O)Cc1nc(-c2cccc(NS(=O)(=O)c3c(F)cccc3F)c2F)c(-c2ccnc(Nc3ccccc3)n2)s1` yielded a growth of 57.8%.
For `O=c1[nH]c2ccccc2cc1-c1nnc(Cc2ccccc2)o1`, the growth was 57.8%.
For `CCCCCCC[C@@H](O)CC(=O)N[C@H](CCCCN)C(=O)N[C@H](Cc1c[nH]c2ccccc12)C(=O)NC(CCCCN)C(=O)N[C@H](CC(C)C)C(=O)N[C@H](Cc1ccccc1)C(=O)N[C@H](CCCCN)C(=O)N[C@H](CCCCN)C(=O)N[C@H](CC(C)C)C(=O)N1CCCC1C(=O)N[C@H](CCCCN)C(=O)N[C@H](Cc1ccccc1)C(=O)N[C@H](CC(C)C)C(=O)N[C@H](Cc1c[nH]cn1)C(=O)N[C@H](CC(C)C)C(=O)N[C@H](C)C(=O)N[C@H](CCCCN)C(=O)N[C@H](CCCCN)C(=O)N[C@H](Cc1ccccc1)C(=O)O` (some centres undefined), the growth was -11.1% (active).
`Oc1ccc(Cl)cc1-c1cc(-c2ccc(Cl)cc2)n[nH]1` was tested, and the growth was 72.5%.
In the case of `CN1C(=O)[C@H]2c3c1cccc3[C@@]13NC(=O)O[C@H]1[C@H](CCC3(C)C)C2(C)C`, the growth is reported as 96.1%.
In the case of `Cc1cccc(-n2c(C)nc3ccc(NC(=O)NCCCl)cc3c2=O)c1`, the growth is reported as 107%.
For `COc1c(NC[C@H]2OC(O)[C@H](O)[C@@H](O)[C@@H]2O)c(=O)c1=O` (some centres undefined), the growth was 101%.
`COc1ccc(-c2nnc(COc3ccc(NS(=O)(=O)c4ccc(OC)cc4)cc3F)o2)cc1` was tested, and the growth was 82.5%.
`CCCOC(=O)C1(O)CCCC1` showed a growth of 102%.
In the case of `Nc1c(C(=O)Nc2ccccc2)sc2nc3c(cc12)CN(Cc1ccccc1)CC3`, the growth is reported as 74.8%.
`COc1cc(OC)cc(-c2n[nH]nc2-c2ccc3c(c2)OCO3)c1` was tested, and the growth was 28.6%.
Molecule `Cc1ccc(Oc2nc3ccccc3cc2-c2nnc(Cn3c(COc4ccccc4)nc4ccccc43)o2)cc1` has a growth of 25.5%.
For `COc1cc(C(=O)/C=C/c2cc(C(=O)c3cc(OC)c(OC)c(OC)c3)ccc2OC)ccc1N`, the growth was 4.2% (active).

What follows are molecules tested on OVCAR-5 ovarian in the same assay as above. Details: 10 µM unless noted.
With `COc1ccc(C2SCC(=O)N2NC(=O)c2ccc(NC(=O)c3ccccn3)cc2)cc1OC` (centres undefined) the growth was 100%.
`O=C(O)c1cn(C2CC2)c2cc(N3CCN(S(=O)(=O)c4ccc(Cl)c(Cl)c4)CC3)c(F)cc2c1=O` was tested, and the growth was 12.5%.
`COc1ccc(/C=C/C(=O)c2ccc(B(O)O)cc2)cc1O` showed a growth of 88.2%.
`O=C(Nc1ccc(OCc2nnc(-c3ccc(Cl)cc3)o2)c(F)c1)Nc1ccc(Cl)c(Cl)c1` gave a growth of 66.6%.
`COc1cc(/C=C2\C=C(c3ccc(F)cc3)N(Cc3ccccc3)C2=O)cc(OC)c1OC` showed a growth of 89.6%.
In the case of `Cc1cc(C)c(NC(=O)c2sc3nc4c(cc3c2N)CN(Cc2ccccc2)CC4)c(C)c1`, the growth is reported as 57.1%.
`COc1cccc(-c2nc3sccn3c2-c2ccnc(NCCCNS(=O)(=O)c3ccccc3)n2)c1` gave a growth of 128%.
Molecule `COc1cc(NCCN=C(N)NC(N)=NC(C)C)c2ncccc2c1` has a growth of 80.2%.
Work on `Cc1ccc(Nc2ncnc3c2sc2ncccc23)cc1` yielded a growth of 101%.
`COc1cccc(/C=C2\SC(N3CCN(c4ccccn4)CC3)=NC2=O)c1` showed a growth of 113%.
`CCOC(=O)C1=C(CSC(=S)N(C2CCCCC2)C2CCCCC2)N(C)C(=O)NC1c1ccccc1` (centres undefined) showed a growth of 92%.
For `CC(C)C[C@H](NC(=O)[C@@H](Cc1ccccc1)n1ccc(Nc2ccccc2)cc1=O)B(O)O`, the growth was 16%.
With `COc1cccc(-c2nc3sccn3c2-c2ccnc(NCCCNS(=O)(=O)c3ccc(F)cc3)n2)c1` the growth was 116%.
`O=S(=O)(NCCCNc1nccc(-c2c(-c3ccccc3)nc3sccn23)n1)c1ccc(F)cc1` gave a growth of 111%.
`Nc1c(C(=O)Nc2ccccc2)sc2nc3c(cc12)CCCCC3` showed a growth of 43.8%.
`CCNC(=O)CCCCC(=O)c1c(C)[nH]c(/C=C2\N=C(c3ccc[nH]3)C=C2OC)c1C` was tested, and the growth was 66.3%.
Molecule `Cc1cc(Nc2nc(C(=O)Nc3ccccc3)nc3ccccc23)n[nH]1` has a growth of 82.2%.
With `CCCCCCCCCCCCCCCCC(Br)C(=O)O` (centres undefined) the growth was 99.3%.
For `COc1ccc(/C=C2\C(=O)N(C(=O)c3csc(NC(C)=O)n3)N=C2C)cc1`, the growth was 110%.
For `COc1ccc(-c2nc3sccn3c2-c2ccnc(NCCCNS(=O)(=O)c3ccc4ccccc4c3)n2)cc1`, the growth was 132%.
For `CC[C@]1(O)C[C@@H]2CN(Cc3c([nH]c4ccccc34)[C@@](C(=O)OC)(c3cc4c(cc3OC)N(C)[C@H]3[C@@](O)(C(=O)OC)[C@H](OC(C)=O)[C@]5(CC)[C@@H]6C[C@@H]6CN6CC[C@]43[C@@H]65)C2)C1`, the growth was 51%.
`CN=S(=O)(NC(=O)c1ccc(Cl)cc1Cl)c1ccc(Br)s1` (centres undefined) gave a growth of 95.3%.
For `Cc1ccc(S(=O)(=O)NCCCNc2nccc(-c3c(-c4ccccc4)nc4sccn34)n2)cc1`, the growth was 117%.
`COc1cc(OC)c(C(=O)/C=C/c2cccc(C#N)c2)c(OC)c1` gave a growth of 40.1%.
`COc1ccc(C2CC(c3cccs3)=NN2c2ccc(S(=O)(=O)NC(=O)Nc3ccc(C)cc3)cc2)cc1` (centres undefined) was tested, and the growth was 115%.
For `O=S(=O)(NCCNc1nccc(-c2c(-c3ccccc3)nc3sccn23)n1)c1ccc(O)cc1`, the growth was 87.1%.
Work on `CNC(=O)Cc1nc(-c2cccc(NS(=O)(=O)c3c(F)cccc3F)c2F)c(-c2ccnc(Nc3ccccc3)n2)s1` yielded a growth of 32.9%.
For `O=c1[nH]c2ccccc2cc1-c1nnc(Cc2ccccc2)o1`, the growth was 120%.
`CCCCCCC[C@@H](O)CC(=O)N[C@H](CCCCN)C(=O)N[C@H](Cc1c[nH]c2ccccc12)C(=O)NC(CCCCN)C(=O)N[C@H](CC(C)C)C(=O)N[C@H](Cc1ccccc1)C(=O)N[C@H](CCCCN)C(=O)N[C@H](CCCCN)C(=O)N[C@H](CC(C)C)C(=O)N1CCCC1C(=O)N[C@H](CCCCN)C(=O)N[C@H](Cc1ccccc1)C(=O)N[C@H](CC(C)C)C(=O)N[C@H](Cc1c[nH]cn1)C(=O)N[C@H](CC(C)C)C(=O)N[C@H](C)C(=O)N[C@H](CCCCN)C(=O)N[C@H](CCCCN)C(=O)N[C@H](Cc1ccccc1)C(=O)O` (some centres undefined) was tested, and the growth was -63% (active).
With `Oc1ccc(Cl)cc1-c1cc(-c2ccc(Cl)cc2)n[nH]1` the growth was 73.3%.
With `CN1C(=O)[C@H]2c3c1cccc3[C@@]13NC(=O)O[C@H]1[C@H](CCC3(C)C)C2(C)C` the growth was 101%.
`Cc1cccc(-n2c(C)nc3ccc(NC(=O)NCCCl)cc3c2=O)c1` gave a growth of 107%.
Work on `COc1c(NC[C@H]2OC(O)[C@H](O)[C@@H](O)[C@@H]2O)c(=O)c1=O` (some centres undefined) yielded a growth of 103%.
Work on `COc1ccc(-c2nnc(COc3ccc(NS(=O)(=O)c4ccc(OC)cc4)cc3F)o2)cc1` yielded a growth of 94.2%.
`CCCOC(=O)C1(O)CCCC1` showed a growth of 87.2%.
`Nc1c(C(=O)Nc2ccccc2)sc2nc3c(cc12)CN(Cc1ccccc1)CC3` gave a growth of 78.5%.
`COc1cc(OC)cc(-c2n[nH]nc2-c2ccc3c(c2)OCO3)c1` was tested, and the growth was 4.97% (active).
In the case of `Cc1ccc(Oc2nc3ccccc3cc2-c2nnc(Cn3c(COc4ccccc4)nc4ccccc43)o2)cc1`, the growth is reported as 87.7%.
With `COc1cc(C(=O)/C=C/c2cc(C(=O)c3cc(OC)c(OC)c(OC)c3)ccc2OC)ccc1N` the growth was -54.1% (active).
